From PubChem
L major viab: reduces viability of Leishmania major promastigotes; inhibition, % at 10 µM; resazurin fluorescence viability; hit rate 9% among 200,000; AID 1063; in the data active = inhibition above about 50%;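 note: promastigotes grown with compound for 44 hours at 28 °C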
WT yeast gro inh: growth inhibition of WT yeast, mitochondrial fusion screen | mitochondrial fusion phenotypic screen, WT strain | inhibition, % at 10 µM | hit rate 2.1% among 190,000; in the data active = inhibition above about 58%; tested in S. cerevisiae
Insulin prom inh: TRM-6 insulin promoter activity inhibition; TRM-6 cells (human fetal islet line), insulin promoter-eGFP reporter, imaging; reporter expression induced with tamoxifen; inhibition, % at 2 µM; hit rate 0.9% among 130,000; AID 1273;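 active = inhibition above the mean plus 3 SD, with well images judged a real hit on visual review, cut at about 60% in these data, passing the limit was not always enough; inconclusive = inhibition over the cutoff but images rejected on review; inactive = inhibition not above the cutoff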
Insulin prom up: MIN6 insulin promoter up-regulation; MIN6 insulin promoter-GFP reporter, high-content imaging; hits give high values; z-score at 5 µM; hit rate 0.3% among 190,000; AID 1625;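 active = z-score above 3 at 5 µM with at least 500 cells counted in the well; inconclusive = wells under 500 cells, flagged as cytotoxic or low count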
Autophagy HCS: autophagy modulation, high-content screen | MEF GFP-LC3 puncta imaging; test concentration mostly 10 µM | calls only at 10 µM (by protocol) | hit rate 0.98% among 190,000;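 active = percentage of spot-positive cells more than 3 SD above its plate mean, without a fluorescence outlier flag or 80% toxicity; inconclusive = no clear call, values can overlap the other calls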
Each line names hits and unclear results; the compound was inactive in the other large screens. Compounds with a hit are over-represented: about 11% of the library has one in this group of screens.

CC(C)N1CCC(N2CCN(Cc3ccc(-c4ccc(Cl)cc4)o3)CC2CCO)CC1 (stereo not drawn)	L major viab 88 (no result: Insulin prom inh)
CN(C)c1ccnc(-n2cccc2/C=N/OCc2ccccc2)c1C#N	none
CN(c1ccccc1)S(=O)(=O)c1cccc(NC(=O)CSc2nncs2)c1	L major viab 72.1
C/C(CC(=O)NC1CCCCC1)=N\NC(=O)Cc1ccc(-c2ccccc2)cc1	none
Cc1nc2ccccc2c2oc(C(=O)Nc3ccc4c(c3)OCCO4)cc12	Insulin prom up inconclusive (no result: Insulin prom inh)
COc1ccc(N=C2C(=O)Nc3ccccc32)cc1	L major viab 100 (no result: Insulin prom up)
OCC1(Cc2ccccc2)CCCN(Cc2ccc(-c3ccco3)cc2)C1 (stereo not drawn)	L major viab 80.2 (no result: Insulin prom inh)
Nc1nc2c3ccccc3nc(Cc3ccccc3)n2n1	none
COc1ccc2[nH]c(=O)c(CN(C(=O)c3ccco3)C(C)C)cc2c1	none (no result: L major viab, WT yeast gro inh, Insulin prom inh, Autophagy HCS)
CSc1ncc(CN2CCc3c([nH]c4ccccc34)C2c2cccc(O)c2)cn1 (stereo not drawn)	none (no result: Insulin prom inh)
CCCCCCC(=O)N1CCC(c2nc3c(nnn3Cc3ccccc3Cl)c(=O)[nH]2)CC1	none
COC(=O)CN1C(c2ccc(OC)cc2)=Nc2ccc(Cl)cc2C1c1ccccc1 (stereo not drawn)	none (no result: Insulin prom inh)
Cc1ccc(S(=O)(=O)N(C(=O)c2ccncc2)c2ccc(OC(=O)c3ccncc3)c3ccccc23)cc1	L major viab 98 (no result: Insulin prom inh)
COc1ccc(C(C(=O)NC(C)(C)C)N(Cc2ccco2)C(=O)CCC(=O)Nc2cc(C)on2)cc1 (stereo not drawn)	L major viab 87.2 (no result: Insulin prom inh)
COc1ccc(S(=O)(=O)c2nnn(-c3ccccc3Cl)c2N)cc1	Insulin prom inh 73
C(=C\c1ccccc1)/CSc1nnc(-c2ccccc2)n1Cc1ccco1	L major viab 85.1
O=C(NCCCn1ccnc1)c1cc(-c2ccc(Br)cc2)on1	L major viab 96 (no result: Insulin prom inh)
COc1ccc(S(=O)(=O)N2CCC3(CC2)OCCO3)cc1	none
CCOc1ccccc1NC(=O)c1cc(SC)ccc1Cl	none
COC(=O)Nc1ccc(S(=O)(=O)N2CCC(C(=O)NC3CCCCC3)CC2)cc1	none (no result: Insulin prom inh, Insulin prom up)
O=S(=O)(c1ccccc1)c1nc(Nc2ccccc2N2CCOCC2)sc1Cl	L major viab 56 (no result: Insulin prom inh)
O=C(NCc1ccc2c(c1)OCO2)C1CCCN1C(=O)Nc1cccc(Cl)c1 (stereo not drawn)	L major viab 98.7 (no result: Insulin prom inh)
Cc1ccc2nc(N(CCCN(C)C)C(=O)CN3C(=O)c4ccccc4C3=O)sc2c1	none
O=C(Nc1ccccc1)c1ccc(Nc2c([N+](=O)[O-])cc([N+](=O)[O-])c3ccccc23)cc1	L major viab 78
CCNC(=S)N1CCc2cc(OC)c(OC)cc2C1COc1ccccc1OC (stereo not drawn)	none (no result: Insulin prom inh)
CCc1ccc(NC(=S)N2CCCCCCC2)cc1	L major viab 56, WT yeast gro inh 64, Insulin prom inh 79
COC(=O)c1ccccc1NC(=S)N(Cc1ccc2c(c1)OCO2)Cc1cc2cc(OC)ccc2[nH]c1=O	L major viab 55 (no result: Insulin prom inh, Insulin prom up)
OCC1(Cc2ccccc2)CCN(Cc2ccc(-c3ccco3)cc2)CC1	L major viab 90.6 (no result: Insulin prom inh)
Cc1ccc(S(=O)(=O)N(C)C)cc1NC(=S)N1CCN(Cc2ccc3c(c2)OCO3)CC1	L major viab 84.3 (no result: Insulin prom inh)
CCc1ccc(NC(=O)CSCc2ccc(C(=O)O)cc2)cc1	none (no result: Insulin prom inh, Insulin prom up)
COc1ccc(Cn2c(SCc3ccccc3C)nc3cc(OC)c(OC)cc3c2=N)cc1	L major viab 100 (no result: Insulin prom inh)
CC(=O)Nc1ccc(Oc2ccccc2)cc1	none (no result: L major viab, WT yeast gro inh, Insulin prom inh, Autophagy HCS)
Cc1ccsc1C(=O)N(c1nc2ccccc2s1)c1c(C)cccc1C	L major viab 100 (no result: WT yeast gro inh)
CCN(Cc1ccccc1)C(c1ccc(C(F)(F)F)cc1)c1nnnn1C(C)(C)C (stereo not drawn)	WT yeast gro inh 72.8 (no result: Insulin prom up)
O=C1C(=O)c2ccc(-c3ccccc3)cc2-c2ccccc21	L major viab 99.9, Insulin prom up inconclusive, Autophagy HCS active
C=C1N(c2cccc(Cl)c2)C(=O)OC1(C)C	none (no result: Insulin prom inh)
CCN(C(=S)Nc1cc(S(=O)(=O)N2CCOCC2)ccc1Cl)c1cccc2ccccc12	L major viab 65
O=[N+]([O-])c1ccc(OCCCCN2CCCCC2)cc1	L major viab 89 (no result: Insulin prom inh)
Cc1ccc(CC(=O)Nc2ncc([N+](=O)[O-])s2)cc1	none (no result: Insulin prom inh)
Cc1ccc(Nc2nc(C)c(CCC(C)C)c(=O)[nH]2)cc1	none
CCOc1ccc(NC(=O)CN2CCN(CC(=O)Nc3ccc4c(c3)OCCO4)CC2)cc1	none
CCOc1ccc(/C=N/Nc2nc(N3CCCC3)nc(N3CCCC3)n2)cc1OC	none
O=C(c1cc(-c2ccc(Cl)cc2)n(-c2ccc(Cl)c(Cl)c2)n1)N1CCOCC1	WT yeast gro inh 65.8
COc1ccc(Cl)cc1NC(=O)CN(C)CC(=O)Nc1ccccc1N1CCOCC1	L major viab 54 (no result: Insulin prom inh)
COc1ccccc1-c1ccc(SCc2cccc(C)c2)nn1	L major viab 99, WT yeast gro inh 68 (no result: Insulin prom inh)
CCCCCC(=O)Nc1cccc(-c2nc3ncccc3o2)c1	L major viab 67 (no result: Insulin prom inh)
CCO[C@H]1OC(C(=O)Nc2ccccc2)=C[C@@H](c2ccc(Br)cc2)[C@@H]1CCCO	WT yeast gro inh 65 (no result: Insulin prom inh)
FC(F)(F)c1cccc(N2CCN(Cc3cccnc3)CC2)c1	L major viab 88.2 (no result: Insulin prom inh)
CCCCOc1ccc(/C=C/C(=O)OCC(=O)N2CC(=O)Nc3ccccc32)cc1OCC	none
COc1ccc(N2CCN(C(=O)Cn3c(=O)[nH]c4ccccc4c3=O)CC2)cc1	none (no result: Insulin prom inh)
CCCOc1ccc(/C(O)=C2/C(=O)C(=O)N(CCCn3ccnc3)C2c2cccnc2)cc1 (stereo not drawn)	none (no result: L major viab, WT yeast gro inh, Insulin prom inh, Autophagy HCS)
O=C(N1CCN(c2ccccn2)CC1)N1c2ccccc2Sc2ccccc21	WT yeast gro inh 72 (no result: Insulin prom inh)
Cc1oc2cc(O)ccc2c(=O)c1-c1cnn(-c2ccccc2)c1	none (no result: Insulin prom inh)
COc1ccc(/C=C/c2c([N+](=O)[O-])c(=O)n(C)c(=O)n2C)cc1	none (no result: Insulin prom inh)
COc1ccc(CNCCC(c2ccccc2)C2CCOC(C)(C)C2)cc1 (stereo not drawn)	L major viab 91 (no result: Insulin prom inh)
CC(C)N(Cc1nc(-c2ccc(Cl)cc2)no1)C(=O)CCC1CCCC1	WT yeast gro inh 67 (no result: Insulin prom inh)
COc1ccc(OC)c(/C(O)=C/C(=O)C(=O)Nc2cc(C)cc(C)c2)c1	none
C=CCc1cccc2cc(C(=O)OCC(=O)c3ccccc3)c(=O)oc12	none
Cc1cccc(N2CCN(C(=O)Cn3ccc4ccccc4c3=O)CC2)c1C	L major viab 91.2
CCOc1ccc(C(=O)Nc2ccc(-c3cc4ccccc4oc3=O)c(C)c2)cc1[N+](=O)[O-]	L major viab 56
CCNc1nc(Oc2ccc(OC)cc2)cc(C(F)(F)F)n1	none (no result: Insulin prom inh)
O=C(NCCCN1CCN(c2cccc(Cl)c2)CC1)C1(S(=O)(=O)c2ccc(Cl)cc2)CC1	L major viab 100
COc1cccc(N2C(=O)C(c3ccccc3)=C(c3nc4ccccc4s3)C2NC(C)=O)c1 (stereo not drawn)	WT yeast gro inh 70.5 (no result: Insulin prom up)
CC(C)NOC(=O)c1ccc(Cl)cc1	none
COn1c(SCc2ccc(C)cc2C)nc2ccccc2c1=O	none
CC1CN(Cc2cn(C)nc2-c2ccc(Oc3ccccc3)cc2)CCN1C (stereo not drawn)	none (no result: Insulin prom inh)
